Compounds with a hit are over-represented: about 2% of the library has one in this group of screens.
NALP1 inh: inhibitors of NALP1 inflammasome in yeast; hit rate 0.61% among 280,000; S. cerevisiae NALP1/ASC/caspase-1 growth, X-gal OD620, 72 h; AID 2071; inhibition, % at 10 µM; in the data active means inhibition mostly above about 24%, no sharp cut-off; inactive means mostly below about 32%
APOBEC3G inh: APOBEC3G (human) deaminase inhibition; Q9HC16; recombinant A3G, ssDNA deamination FAM/TAMRA fluorescence; inhibition, % at 20 µM; hit rate 0.28% among 330,000; AID 493012;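 active means inhibition of at least 40% at 20 µM, with no more than 30% in the related APOBEC3A deaminase screen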;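 further: plate controls were DMSO wells with A3G for no effect and wells lacking A3G enzyme for full effect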
Target sequence (Q9HC16 whole entry, looked up): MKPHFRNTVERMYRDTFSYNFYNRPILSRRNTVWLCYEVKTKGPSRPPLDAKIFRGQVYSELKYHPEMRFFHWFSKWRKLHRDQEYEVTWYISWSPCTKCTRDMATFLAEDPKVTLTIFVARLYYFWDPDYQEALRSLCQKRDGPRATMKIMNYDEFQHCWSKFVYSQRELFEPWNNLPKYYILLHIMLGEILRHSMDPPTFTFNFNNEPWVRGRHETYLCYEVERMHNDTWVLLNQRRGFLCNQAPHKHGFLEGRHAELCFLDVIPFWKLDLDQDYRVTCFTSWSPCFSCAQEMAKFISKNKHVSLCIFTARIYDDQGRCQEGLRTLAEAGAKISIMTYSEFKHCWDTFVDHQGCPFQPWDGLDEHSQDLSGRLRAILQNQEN
APOBEC3A inh: blocks human APOBEC3A ssDNA deamination | P31941 | inhibition, % at 20 µM | recombinant A3A, FAM/TAMRA ssDNA deamination fluorescence | hit rate 0.41% among 330,000;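 active means at least 40% inhibition at 20 µM here, with at most 30% in a related deaminase screen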;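 further: plate controls were A3A with DMSO for no effect and wells lacking A3A enzyme for full effect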
Target sequence (P31941 whole entry, looked up): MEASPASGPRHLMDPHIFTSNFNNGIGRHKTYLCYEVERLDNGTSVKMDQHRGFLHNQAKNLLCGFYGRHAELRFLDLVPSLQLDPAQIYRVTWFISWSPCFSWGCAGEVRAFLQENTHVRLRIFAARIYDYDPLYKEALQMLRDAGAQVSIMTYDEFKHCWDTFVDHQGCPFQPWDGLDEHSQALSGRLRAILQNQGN
CTSL1 counter: cathepsin L1 inhibition, PFM18AAP counter-screen | recombinant F. hepatica cathepsin L1, Z-Leu-Arg-MCA fluorescence | inhibition, % at 5.96 µM | hit rate 0.49% among 300,000;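 active means inhibition above the mean of all tested compounds plus 3 SD, set per screening campaign, cut at about 17% in these data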;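 further: 0% = plate median of test compound wells and 100% = 1 µM Z-Phe-Ala-diazomethylketone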
sPLA2-III inh: Blocks human group III sPLA2 activity | Q9NZ20 | QFRET BODIPY PC-A2 liposome hydrolysis, fluorescence | inhibition, % at 12.2 µM | hit rate 0.56% among 370,000 | AID 743126;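 active means inhibition above mean plus 3 SD of compounds lying within the high and low control bounds, cut at about 19% in these data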;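 further: 0% = median of test compound wells and 100% = no enzyme DMSO wells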
A3A conf: confirmation of human APOBEC3A DNA deaminase inhibitors; shares compounds with APOBEC3A inh; recombinant A3A, ssDNA deaminase UDG fluorescence assay; inhibition, % at 20 µM; hit rate 63% among 1,400; AID 493151;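 active means inhibition reaching a set limit, 80% of the first screen's cutoff, at 20 µM in any replicate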;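 further: plate controls were DMSO wells with A3A for no effect and wells lacking A3A enzyme for full effect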
UDG ctr A3A: counter-screen for APOBEC3A inhibitors: UDG. inhibition, % at 20 µM. UDG counterscreen, FAM/TAMRA uracil oligo fluorescence. shares compounds with APOBEC3A inh. 1,000 tested, under 10 active; call rule not given here
An asterisk follows results filed as active; x = not tested or not shown; + = active, no number.

SMILES	NALP1 inh	APOBEC3G inh	APOBEC3A inh	CTSL1 counter	sPLA2-III inh	A3A conf	UDG ctr A3A
Clc1ccc(Sc2oc(/C=N/n3cnnc3)cc2Br)cc1	-3	25	43*	4	2	72*	-4
O=C(Nc1ccccc1)c1ccc(CSc2ncccn2)cc1	-5	19	43*	-2	3	20	x
CC(C)c1nn(-c2cc(C(F)(F)F)ccn2)c(=O)o1	4	-14	-4	-2	1	x	x
COc1ccc(CCNC(=O)c2cc3ccccn3n2)cc1	x	x	x	x	1	x	x
O=C(CCN1C(=O)COc2ccccc21)NCc1ccco1	26	-1	64*	2	3	7	5
Nn1c(SCC(=O)NC2CCCCC2)nnc1-c1cc(-c2ccc(Cl)cc2)n[nH]1	x	x	x	x	-1	x	x
CC(=O)Nc1ccc(C(=O)OCc2ccccc2Br)cc1	8	7	4	3	-18	x	x
C[n+]1cccc(C(=O)N/N=C/c2ccc3c(c2)OCO3)c1	36	18	75*	4	2	69*	-1
Cc1ccc2c(c1)C(=O)C(=O)N2Cc1ccc(F)cc1	x	-7	-5	x	12	x	x
Cc1nc2ccccc2nc1N1CCCCC1	-5	x	x	x	4	x	x
O=C(CSc1nnc(Cc2cccs2)n1-c1ccc(Cl)cc1)Nc1ccc(OCc2ccccc2)cc1	x	x	x	x	-21	x	x
CCOC(=O)C1=C(COC(=O)/C=C/c2ccco2)NC(=O)NC1C (stereo not given)	x	5	48*	-4	-3	44*	4
O=C(N/N=C/c1ccc2c(c1)OCO2)c1ccc(COCC(F)(F)C(F)F)cc1	14	-6	98*	1	x	-1	-2
CCCN1CCS(=O)(=O)N(Cc2cn(Cc3ccc(Cl)cc3)nn2)C(C(=O)OC)C1 (stereo not given)	x	x	x	x	1	x	x
Cc1nc2ccc(S(=O)(=O)NCC(=O)NCc3ccccc3C)cc2s1	x	x	x	x	-6	x	x
CCN(CC(=O)Nc1ccc(NC(C)=O)cc1)C(=O)/C=C/c1ccccc1	x	-10	-1	2	-10	x	x
O=C(O)c1ccc(N/N=C/C=C/c2ccc([N+](=O)[O-])o2)cc1	14	25	48*	10	-3	41*	x
Cc1ccc(S(=O)(=O)Nc2ccc(O)c(Sc3ncn[nH]3)c2)cc1	-4	-8	-4	-6	-59	x	x
OC(c1ccccc1)(c1ccccc1)C1CCN(CCCNc2ccc(Cl)cc2Cl)CC1	x	x	x	x	-9	x	x
COc1ccc(/C=C2\C(=O)NCC(=O)N2C)cc1	-2	14	52*	-1	7	75*	-3
COC(=O)c1ccc(-c2ccc3c(c2)[C@]2(CCC[C@@H](O)[C@@H]2NC(=O)CCc2ccccc2)C(=O)N3Cc2ccccc2)cc1	x	x	x	x	8	x	x
CC1=NOC(=O)/C1=C\c1ccc(-c2ccc(Br)cc2C(=O)O)o1	4	16	53*	0	3	+	5
COC(=O)c1cc(NC(=O)Cc2cccs2)cc(C(=O)OC)c1	8	18	64*	-3	2	48*	x
COC(=O)[C@]12C[C@H](CC(=O)NCc3ccccc3)C(=O)N(Cc3ccc(Cl)cc3Cl)C1=C[C@H](C1CCCC1)O[C@@H]2C	x	x	x	x	-11	x	x
CCC[n+]1c(C)sc2c(OC)ccc(OC)c21	9	19	44*	1	-7	20*	-1
SMILES	NALP1 inh	APOBEC3G inh	APOBEC3A inh	CTSL1 counter	sPLA2-III inh	A3A conf	UDG ctr A3A
Cc1ccc(CN2C(=O)N/C(=C\c3cccn3-c3cccc(C(=O)O)c3)C2=O)cc1	-5	27	79*	3	-25	80*	-3
Cn1c(SCC(=O)NC2CC2)nnc1-c1ccccc1	5	-5	-1	0	3	x	x
COc1ccc(N2Cc3cccc(C(=O)N4CCN(C(=O)c5ccco5)CC4)c3C2=O)cc1	-3	29	59*	2	-1	43*	x
CCOc1cc(N2CCOCC2)c(OCC)cc1NS(=O)(=O)c1cc(NC(C)=O)ccc1OC	-2	6	46*	1	12	20*	-3
COc1cc2c(cc1OC)C[N+](C)(C)CC2	2	11	45*	-3	8	75*	-4
C[n+]1c(/C=C/c2ccc(O)cc2)ccc2ccccc21	5	28	57*	1	10	75*	5
O=C(NCCCN1CCCC1=O)c1ccc(S(=O)(=O)Nc2ccccc2F)cc1	x	-7	2	-1	3	x	x
O=C(O)/C(=C\c1ccc(Cl)c([N+](=O)[O-])c1)c1ccc(S(=O)(=O)N2CCCC2)s1	x	10	55*	x	1	47*	2
C[C@@H]1CCN(C2CC2)S(=O)(=O)c2ccc(N3CC[C@H](O)C3)cc2O1	x	x	x	x	6	x	x
Cc1ccccc1CSCC(=O)Nc1ccccc1Br	13	16	72*	-2	-2	11	x
O=C(C[n+]1cccc(/C=N/O)c1)N1CCCCCC1	5	0	-1	-4	3	x	x
Oc1cccc(O)c1O	x	4	42*	-4	x	44*	x
CN1/C(=C\C=[N+](C)c2ccccc2)C(C)(C)c2ccccc21	5	13	56*	3	1	77*	-33
COC(=O)[C@]12C[C@H](CC(=O)N3CCCCC3)C(=O)N(Cc3cccc4ccccc34)C1=C[C@H](C(C)(C)C)O[C@@H]2C	x	x	x	x	-7	x	x
CCCCn1c(N)c(N(CC(C)C)C(=O)COC(=O)c2ccccc2NCCO)c(=O)[nH]c1=O	x	8	41*	-1	4	17	x
O=S1(=O)c2ccc(N3CCCC3)cc2Oc2ccccc2CN1Cc1cn(Cc2cccc(C(F)(F)F)c2)nn1	x	x	x	x	13	x	x
COc1ccc(S[C@]2(C(=O)N3CCN(C(C)=O)CC3)CC(=O)N(C(=O)Nc3ccc(C)c(Cl)c3)[C@@H]2c2ccc(OC)cc2)cc1	x	x	x	x	-9	x	x
CCOC(=O)C1=C(C)N=C2SC(C(=O)OC)=CC(=O)N2C1c1ccc(F)cc1 (stereo not given)	24	-9	54*	-1	-1	-1	-3
O=C(N/N=C/c1cc(Br)c(Br)o1)c1ccc2c(c1)OCCO2	10	28	76*	6	-5	50*	-1
Cc1cc(C(=O)O)ccc1-c1ccc(/C=C2\NC(=O)N(Cc3ccc(F)cc3)C2=O)o1	x	26	58*	6	-2	44*	0
Cc1nc2cc(C(=O)N3CCN(C(=O)C(Cl)Cl)CC3)ccc2n1C1CCCC1	x	x	x	x	13	x	x
CC(COc1cccc(Cl)c1)CN1CCC(C(O)(c2ccccc2)c2ccccc2)CC1 (stereo not given)	x	x	x	x	-19	x	x

Assay outcomes (PubChem)
